Compound activity deposited in PubChem BioAssay by National Center for Advancing Translational Sciences (NCATS).
In the library only some 15% were active in any assay of this set; here they are far more common.
Pf growth 96h: P. falciparum growth inhibition at 96 hour, primary screen for plastid delayed-death inhibitors; AID 504834; P. falciparum luciferase reporter growth, 96 h; actives 6.9% (n = 320,000); Potency, µM (series often up to 28.7 µM), actives largely listed as inhibitors
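96 h incubation, 37 C, 5% CO2, of luciferase-reporter P. falciparum-infected RBCs (2% hematocrit, 0.05% parasitemia final) with test compounds; endpoint luminescence.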
HCMV antiviral: blocks human cytomegalovirus replication; HFF cells, HCMV-luciferase reporter, 72 h; hits give low values; activity change, negative = inhibition, % at 57.5 µM; actives 4.5% (n = 410,000); AID 1259415; in the data active = activity change below about -60%; inconclusive = no clear call, values can overlap the other calls; inactive = above about -39%
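Inhibition of viral replication was scored as loss of reporter luminescence in HFFs infected with HCMV-luciferase (MOI 1 PFU/cell) for 72 h; compounds tested at 2 doses, normalized to buffer and Salinomycin controls.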
Pf growth 48h: P. falciparum growth inhibition at 48 hours (one generation) | P. falciparum luciferase growth in erythrocytes, 48 h | Potency, µM (top dose mostly 28.7 µM), hits mostly inhibitors | actives 5.9% (n = 310,000) | AID 504832
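Firefly luciferase activity from engineered P. falciparum reports growth; inhibitors lower the luminescent signal. Cultures contained 2% hematocrit erythrocytes at 0.1% final parasitemia.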
HCV inh: HCV inhibition; Huh7.5.1 HCVcc-Cre infection, luciferase reporter, 44 h; Potency, µM (highest dose often 41.8 µM), most hits filed as inhibitors; actives 3.4% (n = 340,000); AID 651820
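Seed cells (1,000/well) for 4 h; treat with compound and infect with HCVcc-Cre, moi about 0.5. Incubate 44 h, then detect luciferase activity.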
SARS PLP yeast: blocks SARS-CoV papain-like protease in a yeast assay; actives 0.19% (n = 330,000); S. cerevisiae expressing SARS-CoV PLpro, growth rescue; AID 485353; Potency, µM (series often up to 32.9 µM), usual class: activators; calls by dose curve; note: nearly all actives have a fitted effect of over 55% in size
Sm TGR inh: inhibitors of Schistosoma mansoni thioredoxin glutathione reductase; Q962Y6; actives 3% (n = 360,000); purified TGR, DTNB reduction, TNB absorbance 405 nm; Potency, µM (top dose mostly 114 µM), most hits filed as inhibitors; note: nearly all actives have a fitted effect of over 60% in size
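First, TGR (20 nM dispensed) and NADPH were mixed with compound. Second, a 15 min room-temperature incubation followed. Third, further NADPH and then DTNB were added to start the reaction. Finally, TNB absorbance was monitored kinetically.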
Hits are given with their value; n = inactive; u = inconclusive; x = no result given; [ ] = dose if it differs, or a comment. Unless noted, calls come from the whole dose curve; as a rule, active = well fitted curve in the direction sought with a large enough effect; inconclusive = small, poorly fitted or top-dose-only effect, or another doubt; inactive = no such curve, though single readings can be large; an effect the other way counts as inactive or inconclusive.

SMILES	Pf growth 96h	HCMV antiviral	Pf growth 48h	HCV inh	SARS PLP yeast	Sm TGR inh
CCOc1ccccc1-n1nnc(-c2nc(-c3ccccc3C)no2)c1C	x	n	x	x	x	n
Nc1cc(=O)[nH]c(SCC(=O)N2N=C(c3ccc(Cl)cc3)CC2c2ccco2)n1 (centres undefined)	n	u	n	n	n	x
CCOC(=O)[C@]12CCC=C1N(Cc1ccc3c(c1)OCO3)C(=O)[C@H](CC(=O)N1CCN(C(=O)c3ccco3)CC1)C2	x	n	x	x	x	x
O=C1C=C(c2ccccc2)C(=O)N1Nc1ccccc1	n	n	x	u	n	14µM
COc1ccc(-c2nc3ccccc3n2Cc2ccccc2)cc1	u	n	x	n	n	n
COc1ccc(C2=NN(C(=O)CSc3nc4ncc(Cl)cc4[nH]3)C(c3ccco3)C2)cc1 (centres undefined)	u	n	u	n	n	28µM
COc1ccc(CNC(=O)C2(CC3CC(c4ccccc4)=NO3)CCN(C(=O)Cc3ccc(F)cc3)CC2)cc1 (centres undefined)	x	n	x	n[8.37 µM]	x	x
CN1CCc2c(sc(/N=C/c3c[nH]c4ccccc34)c2C(N)=O)C1	3.7µM	n	4.1µM	n	n	n
CC(=O)OCCCCCCCCCCC[N+]1(C)CCCCC1	n	n	u	n	n	n
CC(C)NC(=O)C1(C)CCCN1Cc1ccccc1C#N (centres undefined)	x	n	x	x	x	x
Cc1nc2c(-c3ccc(F)cc3)c(C)nn2c(C)c1CCC(=O)Nc1ccccc1F	9.3µM	n	u	n	n	n
CNC(C)C#Cc1c(-c2cc(OC)c(OC)c(OC)c2)noc1C (centres undefined)	15µM	n	u	u	n	u
CSc1ncccc1C(=O)Nc1cccc(S(=O)(=O)N(C)c2ccccc2)c1	u	n	9.28µM	u	n	n
CC(C)C(NC(=O)c1ccccc1F)C(=O)NCc1ccccc1 (centres undefined)	n	n	n	n	n	n
O=C(OCc1ccccc1F)c1cnc(Cl)c(Cl)c1	n	n	n	n	n	n
C=C(c1ccc2cc(OC)ccc2c1)[C@H](C#N)C1CCCC1	x	n	x	x	x	x
Cc1ccc(C)c(N=Nc2nc3ccccc3n2C)c1	0.47µM	u	0.52µM	14µM	n	n
CC(C)c1ccccc1OCCCCCNCCO	4.15µM	n	4.15µM	u	n	n
C=CCc1cc(C=Nc2ccc(N3CCOCC3)cc2)cc(OCC)c1O	x	u	x	n	x	x
C=CCN=C(C)C1=C(O)CCC1=O	n	n	n	n	n	n
O=C(Cn1cc[n+](CC(=O)c2ccc(Cl)cc2Cl)c1)c1ccc(Cl)cc1Cl	u	n	u	u	n	n
CN(CC(O)COc1c(F)cc(Br)cc1F)C1CCCCC1 (centres undefined)	n	u	9.28µM	n	n	n
CCOC(=O)C1CCN(C(=O)CNC(=O)Cn2c(C)cc3ccccc3c2=O)CC1	3.3µM	n	n	n	n	n
CCS(=O)(=O)c1ccc(N=Nc2ccc(O)c3ncccc23)c(OC)c1	u	-92	u	u	n	n
CCc1ccccc1OCCSc1nnc(-c2cc(OC)c(OC)c(OC)c2)o1	x	n	x	x	x	n
SMILES	Pf growth 96h	HCMV antiviral	Pf growth 48h	HCV inh	SARS PLP yeast	Sm TGR inh
COc1ccc(CN2CCCC(CO)(Cc3ccc(F)cc3)C2)cc1C (centres undefined)	u	n	14.7µM	n	n	n
O=C(/C=C/c1ccc(-c2ccc(F)cc2)o1)N1CCCC1	n	n	n	n	n	35µM
Cc1ccc(S(=O)(=O)Nc2cccc(C(=O)NCC(c3ccco3)N3CCCCC3)c2)cc1F (centres undefined)	n	n	u	u	n	n
CCOC(=O)[C@@H]1[C@H]2COc3ccc(Br)cc3[C@@H]2N2C(=O)N(c3ccc(Cl)cc3)C(=O)[C@]12C	x	n	x	n	x	x
Cc1ccsc1CCN1C(=O)N(c2ccccc2)C(=O)C1CC(=O)Nc1ccc(F)cc1 (centres undefined)	x	n	x	x	x	n
COc1cc2nc(SCc3c(C)noc3C)n(CCC3=CCCCC3)c(=O)c2cc1OC	1.7µM	n	u	n	n	n
Cc1ccc(CCNC(=O)c2cc3cc(S(=O)(=O)N4CCCCC4)ccc3n2C)cc1	x	n	x	x	x	n
COc1ccc(C)cc1N1CC(C(=O)Nc2ccccc2C(=O)NC2CC2)CC1=O (centres undefined)	n	n	u	n	n	n
